In PubChem BioAssay AID651903 (Broad Institute, 2012):
The whole screen tested about 22,000 compounds, of which about 1,100 (5%) were called active. This is one part of a sample in which actives are shown more often than they occur. A number with no mark means an inactive call. Rule as the data show it: active = activity score above about 55%; inconclusive = no clear call, values can overlap the other calls; inactive = below that.

Assay: inhibitors of intracellular Trypanosoma cruzi, primary screen, cell-based, plate reader, single point, set 2 (AID 651903);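 also: parasites and compound incubated about four days before reading; 0% = median of neutral control wells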
Conditions: intracellular Trypanosoma cruzi in host cells, at 5.01 µM, stronger effect = higher value

First: C[C@@H]1CN([C@H](C)CO)C(=O)c2cccc(NC(=O)Nc3ccc(F)cc3)c2O[C@@H]1CN(C)Cc1ccc(C(F)(F)F)cc1
Second: C[C@H]1CN([C@@H](C)CO)C(=O)c2cccc(NC(=O)Nc3ccc(C(F)(F)F)cc3)c2O[C@@H]1CN(C)Cc1ccccc1
The activity score (inhibition) of the first is lower: -18.6% for the first, 8.46% for the second.

First: C[C@H]1CN([C@@H](C)CO)C(=O)c2cccc(NC(=O)C3CCCCC3)c2O[C@H]1CN(C)Cc1ccc(C(F)(F)F)cc1
Second: COc1ccc(CN(C)C[C@H]2Oc3c(NC(=O)NC4CCCCC4)cccc3C(=O)N([C@@H](C)CO)C[C@@H]2C)cc1
The activity score (inhibition) of the first is higher: 6.51% for the first, -5.36% for the second.

First: C[C@@H]1CN([C@@H](C)CO)C(=O)c2cccc(N(C)C)c2O[C@@H]1CN(C)S(C)(=O)=O
Second: CC(C)NC(=O)N(C)C[C@@H]1Oc2c(cccc2N(C)C)C(=O)N([C@H](C)CO)C[C@@H]1C
The activity score (inhibition) of the first is higher: -23.1% for the first, -30.9% for the second.

Going from `C[C@H]1CN([C@@H](C)CO)C(=O)c2cccc(NS(=O)(=O)c3ccccc3)c2O[C@@H]1CN(C)S(=O)(=O)c1cn(C)cn1` to `COc1ccc(S(=O)(=O)Nc2cccc3c2O[C@@H](CN(C)S(=O)(=O)c2ccc(F)cc2)[C@H](C)CN([C@H](C)CO)C3=O)cc1`, the activity score (inhibition) rises from -19.1% to -4.59%.

Compared with `C[C@H]1CN([C@@H](C)CO)C(=O)Cc2cc(NC(=O)C3CC3)ccc2O[C@@H]1CN(C)C(=O)NC1CCCCC1`, `C[C@@H]1CN([C@@H](C)CO)C(=O)c2cccc(NC(=O)C3CCOCC3)c2O[C@H]1CN(C)C(=O)NC1CCCCC1` is higher in activity score (inhibition): -11% for the first, 2.53% for the second.

First: C[C@@H]1CN([C@@H](C)CO)C(=O)c2cc(NC(=O)Nc3ccccc3)ccc2O[C@H]1CN(C)C(=O)Nc1ccc(F)cc1
Second: C[C@@H]1CN([C@H](C)CO)C(=O)c2cc(NC(=O)Nc3ccc(C(F)(F)F)cc3)ccc2O[C@H]1CN(C)C(=O)Nc1ccccc1
The activity score (inhibition) of the first is lower: -1.8% for the first, 4.44% for the second.

Going from `C[C@@H]1CN([C@H](C)CO)C(=O)c2cc(NC(=O)Cc3cn(C)c4ccccc34)ccc2O[C@H]1CN(C)S(C)(=O)=O` to `C[C@H]1CN([C@@H](C)CO)C(=O)Cc2cc(NC(=O)Nc3cccc4ccccc34)ccc2O[C@@H]1CN(C)S(C)(=O)=O`, the activity score (inhibition) falls from -9.14% to -12.5%.

First: C[C@@H]1CN([C@@H](C)CO)C(=O)c2cccc(NC(=O)Nc3ccc4c(c3)OCO4)c2O[C@@H]1CN(C)C(=O)Nc1ccc(F)cc1
Second: C[C@H](CO)N1C[C@H](C)[C@H](CN(C)C(=O)Nc2ccc3c(c2)OCO3)Oc2ccc(NC(=O)Nc3ccccc3)cc2CC1=O
The activity score (inhibition) of the first is lower: -15.6% for the first, -2.34% for the second.

First: C[C@H]1CN([C@@H](C)CO)C(=O)Cc2cc(NC(=O)Nc3ccc(C(F)(F)F)cc3)ccc2O[C@H]1CN(C)Cc1ccc(C(=O)O)cc1
Second: C[C@@H]1CN([C@H](C)CO)C(=O)Cc2cc(NC(=O)Nc3ccc4c(c3)OCO4)ccc2O[C@H]1CN(C)Cc1ccc(C(=O)O)cc1
The activity score (inhibition) of the first is lower: -28.2% for the first, -10.7% for the second.

Compared with `Cc1noc(C)c1NC(=O)Nc1ccc2c(c1)CC(=O)N([C@H](C)CO)C[C@@H](C)[C@@H](CN(C)Cc1ccc(C(F)(F)F)cc1)O2`, `Cc1noc(C)c1NC(=O)Nc1ccc2c(c1)CC(=O)N([C@@H](C)CO)C[C@@H](C)[C@@H](CN(C)Cc1ccc(Cl)c(Cl)c1)O2` is higher in activity score (inhibition): -9.04% for the first, 0.719% for the second.

Going from `C[C@@H]1CN([C@H](C)CO)C(=O)c2cc(NC(=O)Nc3ccc4c(c3)OCO4)ccc2O[C@@H]1CN(C)Cc1ccc(C(F)(F)F)cc1` to `C[C@H](CO)N1C[C@H](C)[C@@H](CN(C)Cc2ccc(C(F)(F)F)cc2)Oc2ccc(NC(=O)CCC(F)(F)F)cc2C1=O`, the activity score (inhibition) rises from 2.66% to 7.64%.

First: C[C@@H]1CN([C@H](C)CO)C(=O)Cc2cc(NC(=O)Nc3cccc4ccccc34)ccc2O[C@@H]1CN(C)Cc1ccc(C(=O)O)cc1
Second: Cc1noc(C)c1S(=O)(=O)N(C)C[C@H]1Oc2ccc(NC(=O)Nc3cccc4ccccc34)cc2CC(=O)N([C@@H](C)CO)C[C@H]1C
The activity score (inhibition) of the first is lower: -16% for the first, 23.8% for the second.

Going from `COc1ccc(CN(C)C[C@@H]2Oc3ccc(NC(=O)Nc4ccc(OC)cc4)cc3CC(=O)N([C@H](C)CO)C[C@H]2C)cc1` to `C[C@H]1CN([C@@H](C)CO)C(=O)Cc2cc(NC(=O)Nc3ccc(F)cc3)ccc2O[C@H]1CN(C)S(=O)(=O)c1ccccc1`, the activity score (inhibition) falls from 12% to 10.9%.

First: C[C@@H]1CN([C@H](C)CO)C(=O)c2cc(NC(=O)c3ccncc3)ccc2O[C@H]1CN(C)C(=O)Nc1ccc(C(F)(F)F)cc1
Second: C[C@H]1CN([C@@H](C)CO)C(=O)c2cc(NC(=O)c3ccncc3)ccc2O[C@H]1CN(C)Cc1ccc(C(=O)Nc2ccccc2N)cc1
The activity score (inhibition) of the first is lower: 1.32% for the first, 37.7% for the second.

First: COc1ccc(S(=O)(=O)N(C)C[C@@H]2Oc3ccc(NC(=O)C4CC4)cc3CC(=O)N([C@@H](C)CO)C[C@@H]2C)cc1
Second: C[C@H]1CN([C@@H](C)CO)C(=O)Cc2cc(NS(C)(=O)=O)ccc2O[C@@H]1CN(C)S(=O)(=O)c1ccc(Cl)cc1
The activity score (inhibition) of the first is lower: -7.17% for the first, 2.12% for the second.

Compared with `CNC[C@H]1Oc2ccc(NS(=O)(=O)c3ccc(F)cc3)cc2C(=O)N([C@@H](C)CO)C[C@@H]1C`, `C[C@@H]1CN([C@H](C)CO)C(=O)Cc2cc(NS(=O)(=O)c3ccc(F)cc3)ccc2O[C@@H]1CN(C)S(=O)(=O)c1ccc(F)cc1` is higher in activity score (inhibition): -7.11% for the first, 47.1% for the second.

First: C[C@H]1CN([C@@H](C)CO)C(=O)c2cccc(NC(=O)c3cnccn3)c2O[C@@H]1CN(C)Cc1ccc(Oc2ccccc2)cc1
Second: C[C@H](CO)N1C[C@H](C)[C@H](CN(C)Cc2ccc3c(c2)OCO3)Oc2c(NS(=O)(=O)c3ccccc3)cccc2C1=O
The activity score (inhibition) of the first is higher: 38.8% for the first, 4.5% for the second.

Going from `C[C@H]1CN([C@@H](C)CO)C(=O)Cc2cc(NC(=O)Nc3ccc(C(F)(F)F)cc3)ccc2O[C@@H]1CN(C)S(=O)(=O)c1ccc(Cl)cc1` to `C[C@H]1CN([C@@H](C)CO)C(=O)Cc2cc(NS(=O)(=O)c3ccc(Cl)cc3)ccc2O[C@@H]1CN(C)S(=O)(=O)c1ccccc1`, the activity score (inhibition) rises from -15.1% to 9.06%.

Compared with `COc1ccc(S(=O)(=O)N(C)C[C@H]2Oc3ccc(NS(=O)(=O)c4ccc(C)cc4)cc3CC(=O)N([C@@H](C)CO)C[C@@H]2C)cc1`, `Cc1ccc(S(=O)(=O)Nc2ccc3c(c2)CC(=O)N([C@@H](C)CO)C[C@@H](C)[C@@H](CN(C)S(=O)(=O)c2ccccc2)O3)cc1` is higher in activity score (inhibition): -20.8% for the first, 52% for the second.

Going from `C[C@@H]1CCCCO[C@H](CN(C)C(=O)c2ccccc2)[C@@H](C)CN([C@H](C)CO)C(=O)c2cc(NC(=O)c3ccccc3)ccc2O1` to `Cc1ccc(S(=O)(=O)N(C)C[C@H]2Oc3ccc(NS(C)(=O)=O)cc3CC(=O)N([C@@H](C)CO)C[C@H]2C)cc1`, the activity score (inhibition) rises from -16.9% to 5.47%.

Compared with `COc1ccc(S(=O)(=O)Nc2cccc3c2O[C@H](CN(C)S(=O)(=O)c2ccc(OC)cc2)[C@@H](C)CN([C@H](C)CO)C3=O)cc1`, `C[C@@H]1CN([C@H](C)CO)C(=O)CCCn2cc(nn2)CO[C@H]1CN(C)S(C)(=O)=O` is lower in activity score (inhibition): 8.53% for the first, -20.6% for the second.

With `C[C@@H]1CN([C@H](C)CO)C(=O)c2cccc(NC(=O)NC3CCCCC3)c2O[C@H]1CN(C)Cc1ccc(C(F)(F)F)cc1` the activity score (inhibition) was 85.3% (active).
In the case of `C[C@H](CO)N1C[C@H](C)[C@@H](CN(C)Cc2ccc(C(F)(F)F)cc2)Oc2c(NC(=O)NC3CCCCC3)cccc2C1=O`, the activity score (inhibition) is reported as 78.1% (active).
For `C[C@@H]1CN([C@H](C)CO)C(=O)Cc2cc(NC(=O)Nc3ccc4c(c3)OCO4)ccc2O[C@H]1CN(C)Cc1ccc(C(F)(F)F)cc1`, the activity score (inhibition) was 64.6% (active).
With `C[C@@H]1CN([C@H](C)CO)C(=O)Cc2cc(NC(=O)Nc3cccc4ccccc34)ccc2O[C@@H]1CN(C)Cc1ccc(C(F)(F)F)cc1` the activity score (inhibition) was 67.4% (active).
With `COc1ccc(NC(=O)Nc2ccc3c(c2)CC(=O)N([C@@H](C)CO)C[C@@H](C)[C@@H](CN(C)Cc2ccc(C(F)(F)F)cc2)O3)cc1` the activity score (inhibition) was 76% (active).
For `COc1ccc(S(=O)(=O)Nc2ccc3c(c2)CC(=O)N([C@H](C)CO)C[C@@H](C)[C@@H](CN(C)S(=O)(=O)c2ccc(F)cc2)O3)cc1`, the activity score (inhibition) was 60.4% (active).
For `C[C@@H]1CN([C@H](C)CO)C(=O)Cc2cc(NC(=O)Nc3ccc(C(F)(F)F)cc3)ccc2O[C@@H]1CN(C)S(=O)(=O)c1ccccc1`, the activity score (inhibition) was 70% (active).
For `C[C@@H]1CN([C@H](C)CO)C(=O)Cc2cc(NS(=O)(=O)c3ccc(Cl)cc3)ccc2O[C@@H]1CN(C)S(=O)(=O)c1ccc(Cl)cc1`, the activity score (inhibition) was 67.3% (active).
In the case of `Cc1ccc(S(=O)(=O)N(C)C[C@H]2Oc3ccc(NC(=O)Nc4cccc5ccccc45)cc3CC(=O)N([C@H](C)CO)C[C@H]2C)cc1`, the activity score (inhibition) is reported as 60.6% (active).
With `COc1ccc(S(=O)(=O)N(C)C[C@H]2Oc3c(NS(=O)(=O)c4ccc(F)cc4)cccc3C(=O)N([C@H](C)CO)C[C@H]2C)cc1` the activity score (inhibition) was 71.9% (active).
In the case of `Cc1ccc(S(=O)(=O)N(C)C[C@H]2Oc3ccc(NS(=O)(=O)c4ccccc4)cc3CC(=O)N([C@@H](C)CO)C[C@H]2C)cc1`, the activity score (inhibition) is reported as 57.7% (active).
